Compound activity as filed in PubChem.
IL1B secr inh = blocks inflammasome-driven IL-1 beta release; THP-1 LPS/ATP IL-1B secretion, AlphaLISA, 16 h; active compounds read low; activity change, % at 57.5 µM; 360,000 tested, 4.7% active; in the data active means activity change below about -50%; inconclusive means mostly about -30% to -49%
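Secreted IL-1B measured by AlphaLISA bead assay after 16 h compound exposure of THP-1 cells; compounds (final up to 57.5 uM) added 1 h before LPS (250 ng/mL) and ATP (1.25 mM) stimulation; lower signal means less secretion.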
HT1080 IDH1KD tx = kills HT-1080 cells with IDH1 knockdown. HT-1080 IDH1 knockdown viability, ATP luminescence, 48 h. Potency, µM (series often up to 46.1 µM), for the others: at the highest dose activity, negative = toxicity, actives largely listed as cytotoxic. 360,000 tested, 2% active;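 further: potency means the concentration at half of the fitted maximal effect; 0% = DMSO wells and -100% = cell-free medium wells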
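IDH1KD HT-1080 cells, 750/well, RPMI + 5% FBS; compound pinned after 2 h settling; 48 h, 37 °C; CellTiter-Glo luminescence; % activity normalised to DMSO and no-cell wells; curves fitted, classed by r2 and efficacy.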
12-LOX inh = ALOX12 (human) lipoxygenase inhibition; P18054; 580,000 tested, 1.1% active; purified 12hLO, xylenol orange hydroperoxide absorbance; Potency, µM (series often up to 108 µM), for the others: top-dose activity change, negative = inhibition, hits mostly inhibitors; further: potency means the concentration at half of the fitted maximal effect
Target sequence (P18054 whole entry, looked up): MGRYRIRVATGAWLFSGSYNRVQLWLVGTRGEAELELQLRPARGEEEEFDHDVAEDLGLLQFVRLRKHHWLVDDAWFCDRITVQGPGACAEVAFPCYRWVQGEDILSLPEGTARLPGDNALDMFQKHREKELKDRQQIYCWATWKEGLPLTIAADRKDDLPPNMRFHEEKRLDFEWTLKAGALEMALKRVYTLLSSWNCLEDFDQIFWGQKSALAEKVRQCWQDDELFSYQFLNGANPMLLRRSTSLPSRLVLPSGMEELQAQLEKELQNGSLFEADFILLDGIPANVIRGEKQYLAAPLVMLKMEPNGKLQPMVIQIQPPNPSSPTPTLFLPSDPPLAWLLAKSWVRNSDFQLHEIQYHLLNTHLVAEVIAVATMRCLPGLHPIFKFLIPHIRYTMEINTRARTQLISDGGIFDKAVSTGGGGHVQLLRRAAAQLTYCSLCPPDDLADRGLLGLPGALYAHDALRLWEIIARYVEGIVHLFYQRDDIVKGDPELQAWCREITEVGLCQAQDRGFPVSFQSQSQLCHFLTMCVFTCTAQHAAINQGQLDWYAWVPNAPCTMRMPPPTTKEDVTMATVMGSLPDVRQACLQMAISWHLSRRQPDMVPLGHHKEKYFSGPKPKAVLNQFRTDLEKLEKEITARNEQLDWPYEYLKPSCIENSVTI
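Purified human 12hLO at 150 nM in 25 mM Hepes, 0.01% Triton X-100, pH 7.0, preincubated 15 min at room temperature with compound. Reaction started with 40 uM arachidonic acid, 30 min at room temperature. Hydroperoxide measured by Fe-xylenol orange, 573/405 nm absorbance ratio.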
HT1080-NT tox = kills 2HG-producing HT-1080-NT fibrosarcoma cells | HT-1080-NT fibrosarcoma viability, CellTiter-Glo ATP luminescence, 48 h | Potency, µM (series often up to 46.1 µM), without a hit: at the highest dose activity, negative = less viability, most hits filed as cytotoxic | 360,000 tested, 1.6% active;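 further: NT is the 2HG producing partner of a matched IDH1 knockdown line; potency means the concentration at half of the fitted maximal effect; 0% = DMSO-treated cells and -100% = media-only wells without cells; nearly all actives have a fitted effect of over 55% in size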
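Viability by CellTiter-Glo luminescence after 48 h compound exposure at 37C of HT-1080-NT cells (750/well, RPMI, 5% FBS). % activity scaled between DMSO wells and medium-only wells, then curve-fitted and categorized by curve class.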
DT40 TDP1 no CPT = qHTS for Inhibitors of human tyrosyl-DNA phosphodiesterase 1 (TDP1): qHTS in cells in absence of CPT; DT40 Tdp1-/- hTDP1 cells, no CPT, ATP luminescence, 48 h; Potency, µM (highest dose often 46.2 µM), for inactives: at the top dose activity change, negative = growth inhibition, actives largely listed as inhibitors; 420,000 tested, 15% active; AID 686978, 2013; further: potency means the concentration at half of the fitted maximal effect; nearly all actives have a fitted effect of over 55% in size
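Growth kinetics read by CellTiter-Glo luminescence after ≥48 hr at 37 °C. Cells: DT40 Tdp1-/- stably carrying human TDP1, 400 per well, compound exposure in the absence of CPT (DMSO vehicle).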
TDP1 cell CPT = growth inhibition of DT40 Tdp1-/-;hTDP1 cells with camptothecin (screen for TDP1 inhibitors); chicken DT40 Tdp1-/-;hTDP1 cells + 20 nM CPT, ATP luminescence, 48 h; Potency, µM (highest dose often 46.2 µM), inactives show at the top dose activity change, negative = growth inhibition, hits mostly inhibitors; 420,000 tested, 12% active; AID 686979; further: potency means the concentration at half of the fitted maximal effect; nearly all actives have a fitted effect of over 55% in size
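Chicken DT40 Tdp1-/- cells stably complemented with human TDP1 were seeded at 400 cells/well in medium containing 20 nM camptothecin, exposed to pin-transferred compounds, and grown at 37 °C for at least 48 hr. Viability was read as ATP luminescence.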
* marks the source's active call; other numbers are inactive results; [ ] = dose if it differs, or a comment. This is one part of a sample in which hits are shown more often than they occur. Unless noted, the call rests on the fitted dose curve; in most records, active means well fitted curve in the direction sought with a large enough effect; inconclusive means small, poorly fitted or top-dose-only effect, or another doubt; inactive means no such curve, though single readings can be large; an effect the other way counts as inactive or inconclusive. Unless noted, on the % scale 0 is the no-effect control and ±100 the full control effect.

Screening Cc1cc(C(=O)COC(=O)CC2Sc3ccccc3NC2=O)c(C)n1-c1ccc2c(c1)OCO2 (stereo unspecified) returned IL1B secr inh 26, HT1080 IDH1KD tx -17%, 12-LOX inh -10%, HT1080-NT tox -6%, DT40 TDP1 no CPT inconclusive and TDP1 cell CPT inconclusive.
Screening COCCCNC(=S)NNC(=O)Cn1nc(C)c(Br)c1C returned IL1B secr inh 18, HT1080 IDH1KD tx 17%, 12-LOX inh -2%, HT1080-NT tox 15%, DT40 TDP1 no CPT -4% and TDP1 cell CPT 2%.
For CCOC(=O)C1CCN(c2c(C(=O)c3ccccc3)cnc3ccc(CC)cc23)CC1 the results were IL1B secr inh 3, HT1080 IDH1KD tx 8%, 12-LOX inh inconclusive, HT1080-NT tox 0%, DT40 TDP1 no CPT 18µM* and TDP1 cell CPT inconclusive.
For CCC[C@@H](CN[C@@H](CNC)[C@H](C)CC)NCC1CCC(C(C)(C)C)CC1 (stereo partly specified) the results were IL1B secr inh -53*, HT1080 IDH1KD tx inconclusive, 12-LOX inh -8%, HT1080-NT tox inconclusive, DT40 TDP1 no CPT 0.65µM* and TDP1 cell CPT 1µM*.
COc1c2c(cc3c1C(CC(O)Cc1ccccc1)N(C)CC3)OCO2 (stereo unspecified) was read as IL1B secr inh -6, HT1080 IDH1KD tx -25%, 12-LOX inh 9%, HT1080-NT tox -19%, DT40 TDP1 no CPT 10µM* and TDP1 cell CPT inconclusive.
Screening Cc1nc2ncccn2c1C(=O)N1CCC(c2[nH]ncc2-c2ccccc2)CC1 returned 12-LOX inh -13%.
For COCCn1c(CCC(=O)Nc2cc(C)ccc2F)nc2c1c(=O)[nH]c(=O)n2CC(C)C the results were 12-LOX inh -10%.
`COc1ccc(Cl)cc1NC(=O)c1c(NCc2ccc(C)o2)sc2c1CCC(C)C2` (stereo unspecified) gave 12-LOX inh 4%, DT40 TDP1 no CPT 16µM* and TDP1 cell CPT inconclusive.
CCOc1ccc(Cl)cc1-c1cc(C(=O)NCCc2ccncc2)[nH]n1 was read as IL1B secr inh -6, HT1080 IDH1KD tx -18%, 12-LOX inh -43%, HT1080-NT tox 0%, DT40 TDP1 no CPT -104% and TDP1 cell CPT -103%.
COC(=O)c1ccccc1NC(=O)CN(c1ccc(OC)cc1OC)S(C)(=O)=O was read as 12-LOX inh -30%.
For Cc1noc(C)c1COc1ccc(C(=O)NNC(=O)c2ccccc2O)cc1 the results were IL1B secr inh 88, HT1080 IDH1KD tx inconclusive, 12-LOX inh 10%, HT1080-NT tox inconclusive, DT40 TDP1 no CPT 16µM* and TDP1 cell CPT inconclusive.
CCCCn1c(C)nc2cc(S(=O)(=O)N3CCOCC3)ccc21 was read as IL1B secr inh 3, HT1080 IDH1KD tx 0%, 12-LOX inh -6%, HT1080-NT tox -2%, DT40 TDP1 no CPT -25% and TDP1 cell CPT -27%.
Screening COc1ccc(C(=O)/C=C/c2ccccc2)c(O)c1 returned IL1B secr inh -99*, HT1080 IDH1KD tx -23%, 12-LOX inh 21%, HT1080-NT tox -27%, DT40 TDP1 no CPT 23µM* and TDP1 cell CPT inconclusive.
For CN(C)C(=S)NCc1ccccc1 the results were IL1B secr inh 5, HT1080 IDH1KD tx 13%, 12-LOX inh -13%, HT1080-NT tox 13%, DT40 TDP1 no CPT 10µM* and TDP1 cell CPT 23µM*.
Cc1ccc(/C=C/C(=O)c2ccccc(=O)c2O)c(C)c1 was read as IL1B secr inh -104*, HT1080 IDH1KD tx 18µM*, 12-LOX inh 32µM*, HT1080-NT tox 21µM*, DT40 TDP1 no CPT 21µM* and TDP1 cell CPT 15µM*.
Screening O=C(NCC1CC1)Nc1ccc(Cl)cc1 returned IL1B secr inh -5, HT1080 IDH1KD tx 4%, 12-LOX inh 0%, HT1080-NT tox -8%, DT40 TDP1 no CPT inconclusive and TDP1 cell CPT -15%.
